The record followed here is PubChem BioAssay AID1779 (Sanford-Burnham Center for Chemical Genomics, 2009).

Screen size: about 290,000 compounds; about 160 (0.055%) were called active. The entries come from a sample that favours actives as a whole. Values without a mark were called inactive. Rule as the data show it: active = inhibition above about 50%; inactive = the rest.

Tyrosine-protein phosphatase non-receptor type 22 (Homo sapiens), sequence (Q9Y2R2 whole entry, looked up): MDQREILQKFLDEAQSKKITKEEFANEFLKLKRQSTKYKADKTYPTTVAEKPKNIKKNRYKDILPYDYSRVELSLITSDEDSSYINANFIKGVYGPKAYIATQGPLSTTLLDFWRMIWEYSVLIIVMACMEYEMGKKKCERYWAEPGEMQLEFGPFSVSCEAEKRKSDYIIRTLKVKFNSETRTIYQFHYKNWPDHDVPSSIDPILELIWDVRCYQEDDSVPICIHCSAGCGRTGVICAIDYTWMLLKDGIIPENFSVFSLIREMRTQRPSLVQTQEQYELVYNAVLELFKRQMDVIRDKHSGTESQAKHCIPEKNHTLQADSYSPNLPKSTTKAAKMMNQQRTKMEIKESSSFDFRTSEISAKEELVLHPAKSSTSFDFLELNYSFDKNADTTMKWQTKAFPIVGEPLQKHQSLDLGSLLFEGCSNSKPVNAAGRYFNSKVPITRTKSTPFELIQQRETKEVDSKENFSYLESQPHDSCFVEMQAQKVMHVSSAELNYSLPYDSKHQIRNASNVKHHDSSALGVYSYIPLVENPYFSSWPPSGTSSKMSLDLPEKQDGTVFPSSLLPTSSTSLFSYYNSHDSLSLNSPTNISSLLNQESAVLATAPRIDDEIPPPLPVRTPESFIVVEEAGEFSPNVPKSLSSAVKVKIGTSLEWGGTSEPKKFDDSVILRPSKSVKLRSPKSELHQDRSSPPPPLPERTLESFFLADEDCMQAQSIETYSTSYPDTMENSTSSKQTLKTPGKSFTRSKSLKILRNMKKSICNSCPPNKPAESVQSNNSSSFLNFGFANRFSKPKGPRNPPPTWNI

The experiment addresses Tyrosine-protein phosphatase non-receptor type 22 (Homo sapiens) (UniProt Q9Y2R2). The experiment is described as follows: inhibitors of LYP phosphatase, biochemical, fluorescence intensity, uHTS (AID 1779).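 Also: plate controls were vehicle with enzyme for no effect and no enzyme for full effect.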 The conditions noted are these: recombinant LYP phosphatase, at 11.5 µM, hits give high values.
As for `Cc1cc(N2C(=O)C(O)=C(C(=O)c3cc4ccccc4o3)C2c2ccc(Br)cc2)no1` (stereo not drawn), the inhibition was 2.4%. The figure for `C=C(C)Cn1c(SCC(=O)O)nc2c1c(=O)[nH]c(=O)n2C` is -3.9%; for `N#Cc1c(/N=C\c2ccc(O)c([N+](=O)[O-])c2)sc2c1CCCC2` it is 7.9%; for `COc1cc(C2SCC(=O)N2CCCN(C)C)cc(OC)c1OC` (stereo not drawn) it is -6.3%. The figure for `CC1Cc2ccccc2N1CC(=O)Nc1cccc(S(N)(=O)=O)c1` (stereo not drawn) is 52.1% (active). On to `Cc1cc([N+](=O)[O-])ccc1NC(=O)CCC(=O)N1CCCCC1`, for which the inhibition was -5.2%. The figure for `CSC1=NCCN1CCOc1ccccc1` is -8.5%. The figure for `Cc1nn(C(C)C(=O)NCCCN2CCCCCC2)c(=O)c2c1sc1ccccc12` (stereo not drawn) is -12.7%; for `O=C(CCN1C(=O)c2ccccc2C1=O)NCc1ccco1` it is -4.2%; for `CCOC(=O)C(C(C)C)C(N)Cc1ccc(F)cc1` (stereo not drawn) it is -7.7%. The figure for `NC(=O)Nc1ccccc1C(=O)NCCc1ccccc1` is 65% (active). Turning to `CC(=O)N1CCCN(Cc2cn(-c3cccc(C)c3)nc2-c2cccc(F)c2)CC1`, the inhibition is -2.6%. The figure for `COc1ccc(-c2sc3ccccc3c2C#CC2(O)CCCCC2)cc1` is -5%; for `COc1ccc(NC(=O)CS(=O)CC(=O)NCC2OCCc3ccccc32)cc1` (stereo not drawn) it is -5.2%; for `CCOC(=O)NC(=O)C(=CNc1ccc(C)cc1)C(=O)NC(=O)OCC` it is 57.4% (active). The figure for `CCCC[N+](C)(C)CCC(=O)NC(C)(C)CS(=O)(=O)[O-]` is -4.3%.

For `Cc1ccc(OCC(=O)N/N=C/c2ccco2)cc1`, the inhibition was -5.1%. The same measure for `Cc1ccc(-n2c(=O)c3cc4c(=O)n(-c5ccc(C)c(C)c5)c(=O)c4c(C(=O)c4ccc(C(=O)O)cc4)c3c2=O)cc1C`: 85.8% (active); for `CC(NC(=O)CN1CCN(c2ccccc2F)CC1)c1ccccc1` (stereo not drawn): -13%. The same measure for `CC(C)CCNC(=O)c1ccc2c(Cl)c3c(nc2c1)CCC3`: 85.9% (active); for `O=C1CC(N2CCN(c3cccc(C(F)(F)F)c3)CC2)C(=O)N1c1ccc(F)cc1` (stereo not drawn): 4.8%. For the compound `CCC(=O)N1CCc2nc(-c3ccccc3)sc2C1`, the inhibition was -5.1%. The same measure for `CCOC(=O)N1CCN(c2cc(NCCC(=O)O)c3c4c(onc24)-c2ccccc2C3=O)CC1`: 3.3%; for `O=C(NCCc1ccccn1)C1CCN(S(=O)(=O)c2ccc(Cl)cc2)CC1`: -6.8%. The figure for `CC(=O)Nc1ccc(SCC(=O)Nc2ccc(Cl)cn2)cc1` is 77.1% (active); for `CCOC(=O)c1sc2nc3c(SCCC#N)cc(C(=O)c4cc(F)ccc4O)cn3c(=O)c2c1C` it is 1.4%; for `CSCC[C@H](NC(=O)Nc1cccc(Br)c1)C(=O)O` it is -3.3%.

With `COc1ccc(CNC(=O)Cc2ccc(NC(=O)C3=C(C)OCCS3)cc2)cc1`, the inhibition was -1.9%. As for `CN(C)/C=N/NC(=O)c1ccccc1`, the inhibition was -9.5%.

Turning to `CCOC(=O)NC(=O)C(=CNc1cccc(OC)c1)C(=O)NC(=O)OCC`, the inhibition is -7.5%.

Turning to `COc1cc(/C=N\NC(=O)c2ccc(-c3ccccc3)cc2)ccc1OCC(N)=O`, the inhibition is 3.2%.

On to `COc1ccc(-c2cc(C(=O)NCCc3ccc(S(N)(=O)=O)cc3)c3ccccc3n2)cc1`, for which the inhibition is -2.5%. The figure for `c1ccc2c(CN3CCCCC3)csc2c1` is 68.1% (active); for `Cc1cccc(OCC(O)CN2CCOCC2)c1` (stereo not drawn) it is -8.2%; for `CCCNS(=O)(=O)c1ccc(NC(=O)c2cccnc2)cc1` it is -7.3%. The same measure for `O=C(CSc1ccc2c(c1)OCCO2)Nc1ccc(Cl)cn1`: -8.6%; for `Clc1ccc2nc(-c3ccc(Br)s3)cn2c1`: -4.3%; for `N=c1c(S(=O)(=O)c2ccc(Br)cc2)cc2c(=O)n3ccccc3nc2n1Cc1ccccc1`: -5.4%. Turning to `CC(=O)Nn1c(COc2ccccc2C)nc2ccccc2c1=O`, the inhibition is -4.5%. The figure for `COc1ccc(C(=O)c2no[n+]([O-])c2C(=O)c2ccc(OC)cc2)cc1` is 7.8%; for `COc1ccccc1N1CCN(C(=O)C2CCN(C(=O)c3cccc(Cl)c3)CC2)CC1` it is -6.5%; for `Cc1ccc(C(=O)O)cc1NC(=O)c1ccc2c(c1)C(=O)N(c1ccc([N+](=O)[O-])cc1)C2=O` it is 50.3% (active).

Turning to `C(=N\Nc1nc(-c2ccccc2)cs1)/c1cccnc1`, the inhibition is 4.2%. The same measure for `C=CCC(C(=O)OC)(C(=O)OC)c1ccccc1[N+](=O)[O-]`: -9.5%. The figure for `CC1=N/C(=C/c2ccco2)C(=O)O1` is -3.8%; for `c1cc(OCCCN2CCCCC2)ccc1CN1CCCCC1` it is -8%. The same measure for `CCN1C(=O)C(CC(=O)Nc2ccc(OC)cc2)N(CCN2CCOCC2)C1=S` (stereo not drawn): -9.2%; for `CC(C)(C)c1ccc(C2(C)NC(=O)N(CC(=O)NCc3cccs3)C2=O)cc1` (stereo not drawn): -8.4%; for `Cc1nn(Cc2cccc(C(=O)NC34CC5CC(CC(C5)C3)C4)c2)c(C)c1Br`: 94.4% (active). For the compound `CCN(CC)CCNC(=O)C1CCN(S(=O)(=O)N2CCCCC2)CC1`, the inhibition is -7.2%.

Consider `COc1cc(SC#N)ccc1N=Cc1c(C)[nH]n(-c2ccc(Cl)cc2)c1=O`, for which the inhibition was 80.6% (active). The same measure for `O=C(Nc1ccccc1C(=O)NCc1ccccc1)c1ccccc1Br`: -1.2%; for `O=C(NCc1ccncc1)c1cncc(Br)c1`: -9.5%; for `O=C(NNc1c(Cl)cccc1Cl)c1cccs1`: -4.8%. For `CC1Cc2ccccc2N1CC(=O)Nc1ccc(S(=O)(=O)N(C)C)cc1` (stereo not drawn), the inhibition was 0.3%.

For the compound `CCc1ccc2c(CC(=O)Nc3nnc(C4CC4)s3)coc2c1`, the inhibition was -7.3%. The same measure for `Cn1cc(Cl)c(C(=O)Nc2cnn(Cc3ccc(F)cc3)c2)n1`: -1.2%; for `CCCC(=O)Nc1ccc(Cl)c(NC(=O)CC)c1`: -12.2%.

On to `O=C(NC1CCCCC1)C(c1ccccc1)N1CCc2ccccc21` (stereo not drawn), for which the inhibition is 3%. The figure for `CCn1cc(CNC(=O)c2cc([N+](=O)[O-])c(C)c([N+](=O)[O-])c2)cn1` is 55.6% (active); for `CCOC(=O)N1CCN(S(=O)(=O)c2cc(Br)cc3c2N(C(C)=O)C(C)C3)CC1` (stereo not drawn) it is 3%. The same measure for `NC(=O)Nc1ccc(C(=O)OCC(=O)Nc2cccc(S(=O)(=O)NC3=NCCCCC3)c2)cc1`: -1.2%; for `NN1C(=O)/C(=C2/Sc3ccccc3N2CCCS(=O)(=O)O)SC1=S`: -6.6%. Turning to `CCOC(=O)c1cnc2c(C)c(C)ccc2c1NCCN1CCOCC1`, the inhibition was -7.3%. For `COc1ccc(/C=C2\SC(N)=NC2=O)cc1Br`, the inhibition was -4.5%. Take `CC(=O)N1c2c(cc(Br)cc2S(=O)(=O)N2CCOCC2)CC1C` (stereo not drawn): the inhibition was 51.5% (active). The same measure for `CCOC(=O)CSc1nc2ccccc2c(=O)n1CC`: 1.2%; for `O=S(=O)(/C=C/c1ccccc1)NC1CCCCCCC1`: -7.9%; for `CC(C)N(C(=O)CSc1nc2ccccc2n1Cc1ccccc1F)C(C)C`: 5.2%. Consider `COc1cc2c(C#N)c(N3CCCC3)nc(N)c2c(N)n1`, for which the inhibition was -2.4%.

Take `CCOC1(C)OCC(=O)[C@]2(CCC3C4CCC5=CC(=O)C=CC5(C)C4C(=O)CC32C)O1` (stereo partly drawn): the inhibition is 55.8% (active). On to `CCCCc1nc(S(=O)(=O)c2ccc(Cl)cc2)c(N2CCOCC2)o1`, for which the inhibition is -7.7%. Take `COc1cccc(C2C(C(=O)c3cc4ccccc4o3)=C(O)C(=O)N2c2cc(C)on2)c1` (stereo not drawn): the inhibition is -8%.

With `COc1ccc(S(=O)(=O)N2CCCCCC2)cc1C(=O)OCc1c(C)noc1C`, the inhibition was 50.5% (active). The figure for `N#C/C(=C\c1ccccc1OCc1ccc(C(=O)O)cc1)c1ccccc1` is -4.4%; for `CCOC(=O)c1sc2nc3c(SCCC(=O)O)cc(C(=O)c4cc(OC)ccc4O)cn3c(=O)c2c1C` it is 53.3% (active). The figure for `CC(=O)c1cccc(NC(=O)c2ccc(OC3CSC3)cc2)c1` is -7%. `Cc1cc(C)cc(Cn2ncc(Cl)c(Cl)c2=O)c1`: the inhibition was -5.9%.

In the case of `N#C/C(=C(/O)c1ccc(C(=O)c2ccccc2)cc1)c1nc2ccccc2[nH]1`, the inhibition is -4.1%. In the case of `O=C(c1cccs1)c1no[n+]([O-])c1C(=O)c1cccs1`, the inhibition was 55.5% (active). The figure for `Clc1ccc2scc(CN3CCCCC3)c2c1` is -6.7%; for `CC1=NN(c2ccccc2)C(=O)/C1=C\C=C1\N(C)c2ccccc2C1(C)C` it is 6.4%; for `COC(=O)C(C(=O)NCC1CCCO1)C1CCCC1` (stereo not drawn) it is -6.5%.

On to `COc1ccc(NC(=S)N(CCN(C)C)C(C)c2ccncc2)cc1Cl` (stereo not drawn), for which the inhibition was -7.3%. The figure for `CCOc1ccc(N(CC(=O)NC(C)C)C(=O)CCC(=O)Nc2ccccn2)cc1` is 2.9%. The figure for `CCCCCOc1ccc(CN2CCOCC2)cc1Cl` is 50.2% (active). As for `C[C@]12C=CC(=O)C=C1CC[C@@H]1[C@@H]2C(=O)C[C@@]2(C)[C@H]1CC[C@]2(O)C(=O)CO`, the inhibition is -5.9%. The same measure for `N#C/C(=C/c1ccccc1OCc1ccc(F)cc1)c1ccc(C(=O)O)cc1`: -6.7%; for `Cc1cccc(N2CCN(C(=O)Cn3c(=O)[nH]c4ccsc4c3=O)CC2C)c1` (stereo not drawn): -8.5%. For `COc1ccc(OCC(=O)N/N=C/c2ccc(OC)c(OC)c2C(=O)O)cc1`, the inhibition was 53.1% (active). As for `FC(F)(F)c1cc(Cl)c2nnc(-c3cccnc3)n2c1`, the inhibition is -4.4%. The same measure for `N#Cc1c(N2CCCC2)nc(N)c2c(N)nc(N3CCCC3)cc12`: 65.7% (active); for `COc1ccccc1OCC(=O)OCC(=O)Nc1ncc(Cl)cc1Cl`: -9.7%.

Broadly, the inhibition is the drop in the measured response relative to a control, in per cent.
